# Source: PubChem BioAssay (NCI)
# This is part of a sample that, as a whole, favours compounds with a hit. Of some 83,000 tested, about 20% had one in any assay.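 Plates (96-well) were seeded with cells, treated with compound at one concentration, and incubated for 48 hours before percent growth was determined.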 Values without a mark were called inactive. Calls of active or inactive are those of the source. Rule for the calls: active = growth percent below 10; inactive = the rest.
# Assays:
# Test in all cases: NCI-60 one-dose screen, 48 h (100 = growth as untreated, 0 = no growth, -100 = all killed)
# Details in all cases: 10 µM unless noted
# [1] = tested on: HCT-15 colon
# [2] = tested on: HT29 colon
# [3] = tested on: SNB-75 CNS
# [4] = tested on: SNB-19 CNS
# [5] = tested on: U251 CNS
# [6] = tested on: PC-3 prostate
# [7] = tested on: SK-MEL-5 melanoma
# [8] = tested on: UACC-62 melanoma
# [9] = tested on: LOX IMVI melanoma
# [10] = tested on: SK-MEL-28 melanoma
# [11] = tested on: SK-MEL-2 melanoma
# [12] = tested on: EKVX NSCLC
# [13] = tested on: SN12C renal
# [14] = tested on: UO-31 renal
# [15] = tested on: TK-10 renal
# [16] = tested on: ACHN renal
# [17] = tested on: CAKI-1 renal
# [18] = tested on: A498 renal
# [19] = tested on: CCRF-CEM leukemia
# [20] = tested on: MOLT-4 leukemia
Compound,growth [1],growth [2],growth [3] [%],growth [4],growth [5],growth [6] [%],growth [7],growth [8],growth [9],growth [10],growth [11] [%],growth [12] [%],growth [13],growth [14],growth [15] [%],growth [16] [%],growth [17] [%],growth [18],growth [19],growth [20]
c1cc(OCCN2CCCCCC2)ccc1CNc1ccc2nc(CCC3CCCCC3)[nH]c2c1,3.08% (active),8.15% (active),74.2,79.5%,45.2%,50.5,-86.3% (active),83.9%,-67.4% (active),-8.14% (active),75,79.8,54.7%,10.8%,88.7,80.6,42.8,62.5%,29.5%,25.5%
CCN(CC)CCOc1ccc2c(-c3ccccc3)c(-c3ccc(OC)cc3)c(=O)oc2c1,11.4%,17%,82.6,69%,44.4%,65.4,25.9%,-15% (active),29.3%,43.1%,51.6,83.9,68.5%,62.6%,75.9,75.3,71.9,70.2%,75.3%,35.4%
CCN1C(=O)N(c2ccccc2)C2NC(=S)N(/N=C/C=C/c3ccccc3OC)C21 (stereo not given),8.49% (active),7.61% (active),25.2,32.7%,15.6%,29.3,-14.1% (active),32.6%,15.4%,57.7%,50.8,54,17.9%,34.7%,75.7,29.2,19.5,3.46% (active),11.4%,13.3%
O=C(O)CCCCCCCCCCN1C(=O)/C(=C2/C(=O)N(CC(=O)O)c3ccc(Br)cc32)SC1=S,44.2%,100%,92.5,99.9%,72%,74.8,81.2%,80.3%,78.2%,104%,100,97.2,86.3%,72.8%,128,84.2,83.8,95.2%,71.4%,34.2%
CCn1cc(C(=O)N/N=C/c2cccc(F)c2)c(=O)c2cc(F)c(N3CCNC(C)C3)c(F)c21 (stereo not given),-81.8% (active),-87.2% (active),90.1,-59.4% (active),-74.3% (active),69.6,52.6%,64.8%,-90.9% (active),-64.3% (active),104,50.7,-4.46% (active),20.6%,101,74.4,66.7,99.2%,-47% (active),-26% (active)
Cc1nc2sc(C(=O)Nc3ccccn3)c(N)c2cc1C(C)O (stereo not given),36.4%,27.4%,89.3,64.7%,48.8%,72.7,45%,42.7%,67.1%,67.4%,53.9,86,93.7%,78.4%,79.4,89,85.5,77.1%,49.6%,64.1%
CN1C(=O)N2CN3CCCN(C3)CN3C(=S)NC1C23 (stereo not given),103%,95.2%,93.4,99.3%,101%,98.4,100%,101%,98.7%,119%,108,104,97.7%,99.5%,108,118,98,98.9%,90.2%,111%
CN1CCOCCN(C)Cc2ccc3ccc(cc3c2)CN(C)CCOCCN(C)Cc2ccc3ccc(cc3c2)C1,73.2%,7.33% (active),78.3,86.5%,80.7%,55.5,99.4%,104%,93.8%,105%,114,106,92.6%,80.8%,97.4,98.5,77.7,79.1%,56.3%,74%
O=C(/C=C/c1ccccc1)c1ccc(-n2cc(CN3CCN(c4cc5c(cc4F)c(=O)c(C(=O)O)cn5C4CC4)CC3)nn2)cc1,91.6%,79.2%,72.3,72%,42.2%,79.3,77.6%,73.8%,36.2%,88.2%,96.8,94,45.8%,62.5%,83.3,93.5,61.4,52.2%,64.9%,84.1%
O=C(/C=C/c1ccccc1)N(C1CCCCC1)C1CCCCC1,86.3%,68.6%,81.4,87.7%,84.3%,60.2,89.9%,75%,92.3%,97.9%,82.9,85.1,97.3%,97%,112,86,66.8,93.4%,79.6%,92.1%
Cc1ccc2c(c1)nc(C)n2-c1ncnc2c1CC(C)c1cc(O)ccc1N2C (stereo not given),26.7%,36.8%,25.3,48.7%,20%,29.6,23.7%,39.3%,43%,61.1%,21.4,44.2,52.3%,47.9%,56.1,49.5,42.4,6.65% (active),9.39% (active),13.4%
COc1cc(-c2ccc(-c3ccc(C(=N)N)cc3)s2)cc(OC)c1OC,58.9%,8.4% (active),64.8,69.1%,26.2%,53.4,55.3%,54.7%,27.2%,77.3%,83.9,75.4,71.4%,79.3%,113,91.1,63.4,89.2%,26.9%,-2.06% (active)
O=c1cc(-c2ccccc2)nc(SCc2nc3cc(Cl)c(Cl)cc3[nH]2)[nH]1,98%,96.4%,86,109%,99.9%,103,105%,105%,98%,111%,91.3,102,105%,81.7%,104,97.3,93.3,93.7%,124%,95.5%
CN1c2ccccc2S(=O)(=O)n2c(SCC(=O)Nc3nc4ccc(F)cc4s3)nnc21,119%,119%,90.7,107%,127%,87.8,87.2%,96.5%,92.5%,127%,52.6,102,104%,-65.7% (active),130,96.1,97.3,119%,31.1%,81.9%
CC1=Nc2cnc(Nc3ccc(N4CCCCC4)cc3)nc2Nc2ccccc21,62.6%,62.5%,86.7,94.9%,83.8%,19.6,41.6%,55.2%,75.8%,84.7%,86,68.8,69.7%,49.7%,97.3,68.1,79.3,55.8%,31.5%,26.7%
